The text below walks through data of PubChem BioAssay (EPA / NIEHS).

What all share (details): mRNA level, 48 h; actives raise or lower the signal
Read-out in assay [1]: CFLAR gene, CFLAR (gene 8837)
The experiment in a line: LTEA_HepaRG_CFLAR: Life Technologies and Expression Analysis (LTEA) Assay for CFLAR gene using HepaRG (AID 2283455). The method in brief:
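HepaRG cells were plated for 48 h, switched to serum-free induction medium, then exposed in duplicate for 48 h to 8 concentrations (top 100 uM, half-log steps, 0.5% DMSO). CFLAR mRNA was measured by qRT-PCR, normalized to ACTB, GAPDH and POLR2A.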

Read-out in assay [2]: Forkhead box O1 (FOXO1), FOXO1 (gene 2308)
The experiment in a line: LTEA_HepaRG_FOXO1: Life Technologies and Expression Analysis (LTEA) Assay for Forkhead box O1 (FOXO1) using HepaRG (AID 2283456). The method in brief:
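Differentiated human HepaRG cells in serum-free induction medium were exposed in duplicate for 48 h to eight half-log concentrations (top 100 uM, 0.5% DMSO). FOXO1 mRNA was measured by TaqMan qRT-PCR, normalised to ACTB, GAPDH and POLR2A, and fitted bidirectionally against DMSO.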

Read-out in assay [3]: growth arrest and DNA damage 45 (GADD45A), GADD45A (gene 1647)
The experiment in a line: LTEA_HepaRG_GADD45A: Life Technologies and Expression Analysis (LTEA) Assay for growth arrest and DNA damage 45 (GADD45A) using HepaRG (AID 2283458). The method in brief: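 Differentiated HepaRG cells exposed 48 h in serum-free induction medium to 8 concentrations, top 100 uM in half-log steps, 0.5% DMSO. GADD45A mRNA quantified by qRT-PCR, normalized to ACTB, GAPDH and POLR2A; bidirectional fit versus DMSO.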

Read-out in assay [4]: Forkhead box O3 (FOXO3), FOXO3 (gene 2309)
As to the kind of experiment: LTEA_HepaRG_FOXO3: Life Technologies and Expression Analysis (LTEA) Assay for Forkhead box O3 (FOXO3) using HepaRG (AID 2283459). In outline:
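Differentiated human HepaRG cells in serum-free induction medium were exposed in duplicate for 48 h to eight half-log concentrations up to 100 uM in 0.5% DMSO. FOXO3 mRNA was quantified by qRT-PCR, normalized to ACTB, GAPDH and POLR2A, with bidirectional fitting versus DMSO.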

Read-out in assay [5]: ABC Transporter (ABCB1), ABCB1 (gene 5243)
As to the kind of experiment: LTEA_HepaRG_ABCB1: Life Technologies and Expression Analysis (LTEA) Assay for ABC Transporter (ABCB1) using HepaRG (AID 2283460). The method in brief: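 Differentiated human HepaRG cells, plated 48 h then switched to serum-free induction medium, were exposed in duplicate to eight half-log concentrations up to 100 uM in 0.5% DMSO for 48 h. ABCB1 mRNA was measured by TaqMan qRT-PCR, normalized to ACTB/GAPDH/POLR2A.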

Read-out in assay [6]: growth arrest and DNA damage 45 (GADD45B), GADD45B (gene 4616)
As to the kind of experiment: LTEA_HepaRG_GADD45B: Life Technologies and Expression Analysis (LTEA) Assay for growth arrest and DNA damage 45 (GADD45B) using HepaRG (AID 2283461). In outline: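 Human HepaRG monolayers receive chemicals for 48 h at eight half-log concentrations, highest 100 uM, in 0.5% DMSO. Expression is measured by TaqMan qRT-PCR and normalized to ACTB, GAPDH and POLR2A.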

Read-out in assay [7]: ABC Transporter (ABCC3), ABCC3 (gene 8714)
As to the kind of experiment: LTEA_HepaRG_ABCC3: Life Technologies and Expression Analysis (LTEA) Assay for ABC Transporter (ABCC3) using HepaRG (AID 2283462). The method in brief: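 Transcriptional change of ABCC3 in HepaRG after 48 h treatment, determined by qRT-PCR normalized to endogenous controls. Concentrations spanned eight half-log steps to 100 uM in 0.5% DMSO.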

Read-out in assay [8]: ABC Transporter (ABCB11), ABCB11 (gene 8647)
The experiment in a line: LTEA_HepaRG_ABCB11: Life Technologies and Expression Analysis (LTEA) Assay for ABC Transporter (ABCB11) using HepaRG (AID 2283463). The method in brief: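 Differentiated human HepaRG cells were exposed for 48 h in serum-free induction medium to eight half-log concentrations up to 100 uM in 0.5% DMSO. ABCB11 mRNA was quantified by qRT-PCR, normalized to ACTB, GAPDH and POLR2A, and fitted bidirectionally versus DMSO.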

Read-out in assay [9]: ABC Transporter (ABCC2), ABCC2 (gene 1244)
The experiment in a line: LTEA_HepaRG_ABCC2: Life Technologies and Expression Analysis (LTEA) Assay for ABC Transporter (ABCC2) using HepaRG (AID 2283464). In outline: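 After plating and 48 h culture, HepaRG medium is replaced with serum-free induction medium and chemicals are added (8 concentrations, max 100 uM, 0.5% DMSO) for 48 h. Total RNA then undergoes qRT-PCR for ABCC2 with housekeeping normalization.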

Read-out in assay [10]: Broad substrate specificity ATP-binding cassette transporter ABCG2 (Homo sapiens) (UniProt Q9UNQ0)
As to the kind of experiment: LTEA_HepaRG_ABCG2: Life Technologies and Expression Analysis (LTEA) Assay for ABC Transporter (ABCG2) using HepaRG (AID 2283465). In outline:
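Differentiated HepaRG cells in serum-free induction medium were exposed for 48 h, in duplicate, to eight half-log concentrations up to 100 uM in 0.5% DMSO. ABCG2 mRNA was measured by TaqMan qRT-PCR, normalized to ACTB, GAPDH and POLR2A, and fitted bidirectionally versus DMSO.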

Read-out in assay [11]: ATP-citrate lyase (ACLY), ACLY (gene 47)
As to the kind of experiment: LTEA_HepaRG_ACLY: Life Technologies and Expression Analysis (LTEA) Assay for ATP-citrate lyase (ACLY) using HepaRG (AID 2283466). In outline: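 Differentiated human HepaRG cells in serum-free induction medium exposed 48 h, in duplicate, to eight half-log concentrations from 100 uM top in 0.5% DMSO; ACLY mRNA measured by qRT-PCR, normalized to ACTB, GAPDH, POLR2A, fitted bidirectionally versus DMSO.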

Read-out in assay [12]: Peroxisomal acyl-coenzyme A oxidase 1 (ACOX1) gene, ACOX1 (gene 51)
The experiment in a line: LTEA_HepaRG_ACOX1: Life Technologies and Expression Analysis (LTEA) Assay for Peroxisomal acyl-coenzyme A oxidase 1 (ACOX1) gene using HepaRG (AID 2283467). In outline: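 Differentiated human HepaRG cells were exposed in duplicate for 48 h in serum-free induction medium to eight half-log concentrations up to 100 uM in 0.5% DMSO. ACOX1 mRNA was then quantified by TaqMan qRT-PCR, normalized to ACTB, GAPDH and POLR2A.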

Read-out in assay [13]: Alkaline Phosphatase, Placental (ALPP) gene, ALPP (gene 250)
As to the kind of experiment: LTEA_HepaRG_ALPP: Life Technologies and Expression Analysis (LTEA) Assay for Alkaline Phosphatase, Placental (ALPP) gene using HepaRG (AID 2283468). In outline: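 Using human liver HepaRG cells, chemicals are tested in duplicate over 48 h at half-log concentrations topping at 100 uM; phenobarbital 1 mM serves as induction control. ALPP mRNA change by qRT-PCR, bidirectional fit against vehicle.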

Read-out in assay [14]: Bcl-2 (BAD) gene, BAD (gene 572)
As to the kind of experiment: LTEA_HepaRG_BAD: Life Technologies and Expression Analysis (LTEA) Assay for Bcl-2 (BAD) gene using HepaRG (AID 2283469). In outline: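 Differentiated human HepaRG cells in serum-free induction medium were exposed in duplicate for 48 h to eight concentrations (top 100 uM, half-log steps, 0.5% DMSO). BAD mRNA was quantified by qRT-PCR normalised to ACTB, GAPDH and POLR2A, with bidirectional fitting versus DMSO.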

Read-out in assay [15]: Bcl-2 (BAX) gene, BAX (gene 581)
The experiment in a line: LTEA_HepaRG_BAX: Life Technologies and Expression Analysis (LTEA) Assay for Bcl-2 (BAX) gene using HepaRG (AID 2283470). The method in brief:
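Differentiated HepaRG cells exposed 48 h in serum-free induction medium, eight half-log concentrations from 100 uM, in duplicate, 0.5% DMSO vehicle. BAX mRNA by TaqMan qRT-PCR, normalised to ACTB, GAPDH and POLR2A.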

Read-out in assay [16]: BCL2L11 (gene 10018)
The experiment in a line: LTEA_HepaRG_BCL2L11: Life Technologies and Expression Analysis (LTEA) Assay for Bcl-2 (BCL2L11) gene using HepaRG (AID 2283473). In outline: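 Human hepatic HepaRG cultures are treated 48 h with test chemicals (maximum 100 uM, 0.5% DMSO vehicle). Expression of BCL2L11 is measured by qRT-PCR against ACTB, GAPDH and POLR2A, with activity in either direction scored relative to vehicle.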

Read-out in assay [17]: Apolipoprotein A-V (APOA5) gene, APOA5 (gene 116519)
The experiment in a line: LTEA_HepaRG_APOA5: Life Technologies and Expression Analysis (LTEA) Assay for Apolipoprotein A-V (APOA5) gene using HepaRG (AID 2283474). The method in brief: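 Concentration-response of APOA5 expression in HepaRG: eight half-log doses to 100 uM, 48 h, qRT-PCR normalized to ACTB/GAPDH/POLR2A, bidirectional fitting with 0.5% DMSO as baseline.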

Read-out in assay [18]: adenosine kinase (ADK) gene, ADK (gene 132)
The experiment in a line: LTEA_HepaRG_ADK: Life Technologies and Expression Analysis (LTEA) Assay for adenosine kinase (ADK) gene using HepaRG (AID 2283471). The method in brief: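 Following 48 h exposure of HepaRG cells in 0.5% DMSO (top concentration 100 uM, duplicate wells), ADK mRNA induction or suppression was measured by qRT-PCR, normalised to ACTB/GAPDH/POLR2A, and fitted bidirectionally relative to vehicle.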

Each structure is given as a SMILES string. The source made the active and inactive calls. Rule for the calls: active = hit-call score of the fitted dose curve at least 0.9, where 1 is the maximum; inactive = score below 0.9.

A word on the AC50: it is the midpoint of the concentration-response curve, whichever way the signal moves.

Chain of Broad substrate specificity ATP-binding cassette transporter ABCG2 (Homo sapiens) (Q9UNQ0 whole entry, looked up): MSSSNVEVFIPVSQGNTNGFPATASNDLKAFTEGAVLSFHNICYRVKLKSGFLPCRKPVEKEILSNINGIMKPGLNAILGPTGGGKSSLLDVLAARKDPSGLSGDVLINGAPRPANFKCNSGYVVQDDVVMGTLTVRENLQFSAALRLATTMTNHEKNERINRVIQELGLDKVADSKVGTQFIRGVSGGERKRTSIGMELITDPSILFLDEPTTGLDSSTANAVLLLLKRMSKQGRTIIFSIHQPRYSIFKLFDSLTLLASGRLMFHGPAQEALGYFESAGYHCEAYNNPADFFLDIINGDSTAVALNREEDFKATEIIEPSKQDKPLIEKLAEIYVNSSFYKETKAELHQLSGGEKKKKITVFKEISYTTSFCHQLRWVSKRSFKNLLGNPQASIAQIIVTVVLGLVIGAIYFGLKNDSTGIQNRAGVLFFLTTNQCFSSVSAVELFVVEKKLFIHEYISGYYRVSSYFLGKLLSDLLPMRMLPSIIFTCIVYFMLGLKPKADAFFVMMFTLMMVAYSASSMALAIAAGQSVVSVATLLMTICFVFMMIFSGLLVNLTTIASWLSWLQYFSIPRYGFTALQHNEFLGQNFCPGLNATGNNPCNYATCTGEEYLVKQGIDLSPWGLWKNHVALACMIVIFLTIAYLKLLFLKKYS

As for `CO/C=C(/C(=O)OC)c1ccccc1COc1cccc(C(F)(F)F)n1`, the AC50 is 18.8 µM (active) in assay [1]; 7.38 µM (active) in assay [2]; 9.39 µM (active) in [3]; 24.7 µM (active) in assay [6]; 1.91 µM (active) in assay [7]; 5.64 µM (active) in assay [8]. Moreover, the AC50 in assay [9] is 28 µM (active); in assay [10], 3.03 µM (active); in assay [12], 5.3 µM (active); in [13] it was 5.39 µM (active); in assay [15], 9.44 µM (active); in assay [16], 6.53 µM (active). Besides, the AC50 in [17] is 9.59 µM (active). For the same compound, the call in [4], in assay [5], in assay [11] and in assay [14] was inactive.
In the case of `C1CC2OC2CC1C1CO1` (stereo not given), the call in assay [1], in [2], in assay [3], in [4], in assay [5] and in [6] was inactive. The compound was classed as inactive in assay [7], in [8], in [9], in [10], in [11] and in assay [12]. In addition, the compound was called inactive in assay [13], in [14], in [15], in assay [18], in assay [16] and in assay [17].
